Test results from PubChem BioAssay (NCI).
This is part of a sample that, as a whole, favours compounds with a hit. Of some 83,000 tested, about 20% had one in any assay.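 Percent growth is the endpoint: 0 to 100 indicates growth inhibition (40 means 60% inhibition), 0 means no net growth, and negative values indicate cell death.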 Values without a mark were called inactive. Activity calls are given as the source filed them. How the source made its calls: active means growth percent below 10; inactive means the rest.

Columns and labels:
Test in all cases: NCI-60 one-dose screen, 48 h (100 = growth as untreated, 0 = no growth, -100 = all killed)
Settings in all cases: 10 µM unless noted
SR leukemia = test system: SR leukemia
RPMI-8226 leukemia = test system: RPMI-8226 leukemia
OVCAR-8 ovarian = test system: OVCAR-8 ovarian
OVCAR-5 ovarian = test system: OVCAR-5 ovarian
OVCAR-4 ovarian = test system: OVCAR-4 ovarian
SK-OV-3 ovarian = test system: SK-OV-3 ovarian
IGROV1 ovarian = test system: IGROV1 ovarian
OVCAR-3 ovarian = test system: OVCAR-3 ovarian
NCI/ADR-RES ovarian = test system: NCI/ADR-RES ovarian
HS 578T breast = test system: HS 578T breast

| Compound | growth (SR leukemia) | growth (RPMI-8226 leukemia) | growth (OVCAR-8 ovarian) | growth (OVCAR-5 ovarian) | growth (OVCAR-4 ovarian) | growth (SK-OV-3 ovarian) | growth (IGROV1 ovarian) | growth (OVCAR-3 ovarian) | growth (NCI/ADR-RES ovarian) | growth (HS 578T breast) |
| --- | --- | --- | --- | --- | --- | --- | --- | --- | --- | --- |
| Cc1cc(C)c(NC(=O)c2sc3nc4c(cc3c2N)CN(Cc2ccccc2)CC4)c(C)c1 | 10.1% | 20.9% | 46.6% | 57.1% | 31.6% | 23.9% | 24.1% | -3.04% (active) | 18.5% |  |
| COc1ccc(S(=O)(=O)N2CCN(c3cc4c(cc3F)c(=O)c(C(=O)O)cn4C3CC3)CC2)c(OC)c1 | 81.6% | 86.7% | 92.4% | 110% | 101% | 98.6% | 101% | 95.8% | 102% |  |
| CCn1cc(C(=O)O)c(=O)c2cc(F)c(N3CCN(S(=O)(=O)c4cccc5ccccc45)CC3)cc21 | 2.85% (active) | 6.47% (active) | 8.43% (active) | 15.5% | 23.9% | 15.6% | 13.7% | -6.25% (active) | 21.4% |  |
| CC(=O)Nc1nc(C(=O)N2N=C(C)/C(=C/c3cccs3)C2=O)cs1 | 91.9% | 97.4% | 103% | 115% | 106% | 99.4% | 97.1% |  |  | 114% |
| O=C(Nc1ccc(Br)c(Cl)c1)c1cc(F)ccc1O | 0.366% (active) | -16.1% (active) | 6.78% (active) | 24.4% | 12.4% | 3.58% (active) | 16.2% | 12.1% | 6.11% (active) |  |
| CCn1cc(C(=O)O)c(=O)c2cc(F)c(N3CCN(S(=O)(=O)c4ccc(Cl)cc4Cl)CC3)cc21 | -19.7% (active) | 9.07% (active) | 5.84% (active) | 7.92% (active) | 129% | 1.7% (active) | 7.5% (active) | 7.89% (active) | 9.34% (active) |  |
| NS(=O)(=O)c1ccc(CN2C(=O)c3cccc4cccc(c34)C2=O)cc1 | 104% | 87.2% | 91.9% | 89.6% | 119% | 101% | 105% | 98.5% | 98% |  |
| Oc1ccc(Cl)cc1-c1cc(-c2ccc(Cl)cc2)n[nH]1 | 41.6% | 40.4% | 72.5% | 73.3% | 35% | 79% | 34.5% |  | 65.1% | 81.5% |
| CC(C)C[C@H](NC(=O)[C@@H](Cc1ccccc1)n1ccc(Nc2ccccc2)cc1=O)B(O)O | 21% | -16% (active) | 8.16% (active) | 16% | 33.9% | 46.1% | -35.1% (active) | -61% (active) | 75% |  |
| COc1ccccc1CNCCCN1C(=O)c2ccc3c4c(ccc(c24)C1=O)C(=O)N(CCCNCCCCNCCCCN)C3=O | 2.93% (active) | 17.3% | -18.2% (active) | 24.5% | -33.8% (active) | 28% | -57.8% (active) | 1.36% (active) | 62.2% |  |
| CCCCCC(=O)OCc1ccccc1 | 85.4% | 102% | 102% | 105% | 110% | 93.7% | 96.7% | 102% | 100% |  |
| COc1cc(NC(=O)CSc2nc3ccc(C)cc3c(=O)n2-c2ccccc2)cc(OC)c1OC | 42.3% | 76.3% | 87.4% | 99.5% | 68.9% | 107% | 89.6% | 84.4% | 75.5% |  |
| COc1ccc(OC)c(C(=O)c2oc3ccc(Br)cc3c2N)c1 | 10.2% | -16.5% (active) | 16.6% | 45.5% | 49.4% | -6.27% (active) | 41.2% | 3.65% (active) | 15.1% |  |
| CCNc1nc(N2CC(=O)Nc3cc(OC)ccc32)c2ccccc2n1 | 24.3% | 27.3% | 18.1% | 20% | 20.4% | 27.4% | 14.3% | -16.8% (active) | 0.157% (active) |  |
| COc1cccc(NC(=O)Cn2cc3c(=O)oc4ccccc4c3n2)c1 | 110% | 97.9% | 112% | 113% | 92.8% | 113% | 97.1% | 99.1% | 100% |  |
| CCN(Cc1ccccc1)c1ccc(SC#N)cc1 | -9.48% (active) | 80.3% | 85.9% | 97.2% | 50.5% | 107% | 103% | 46.2% | 81.9% |  |
| COc1ccc(NC(=O)CSc2nc3ccc(Cl)cc3c(=O)n2-c2ccccc2C(F)(F)F)c(OC)c1OC | 89.6% | 83.3% | 39.3% | 96.9% | -4.33% (active) | 30.2% | 75.3% | 82.5% | 72.4% |  |
| O=C1c2ccccc2C(=O)c2c(N=Nc3sc(=O)[nH]c3S)cccc21 | 85% | 90.2% | 94.9% | 129% | 95.3% | 117% | 94.1% | 89.1% | 98.8% |  |
| COc1cc(NCCCN=C(N)NC(N)=NC(C)C)c2ncccc2c1 | 75.2% | 52.5% | 88.5% | 57.6% | 11.3% | 93.7% | -12.8% (active) | 8.99% (active) | 98.8% |  |
| Cc1cccc(NC(=O)c2sc3nc4c(cc3c2N)CCCC4)c1 | 17.3% | 12.7% | 52.1% | 64.9% | 71.7% | 44% | 54.6% |  |  | 59.5% |
| O=S(=O)(NCCCNc1cc(-c2cn(-c3ccccc3)nc2-c2cccc(O)c2)ccn1)c1cccc2ccccc12 | 13.9% | 7.85% (active) | 48.4% | 59.7% | 45.2% | 58.8% | 51% | 49.8% | 39.9% |  |
| COc1ccc(C(=O)/C=C/c2ccc(/C=C/c3cc(OC)c(OC)c(OC)c3)cc2)cc1 | 9.61% (active) | -0.626% (active) | 28.4% | 117% | 65.7% | 102% | 6.66% (active) | 41.4% | 50% |  |
| Cc1cc(C)c(S(=O)(=O)N2CCN(c3cc4c(cc3F)c(=O)c(C(=O)O)cn4C3CC3)CC2)c(C)c1 | 39.1% | 22.4% | 59.5% | 42.2% | 75.6% | 81.6% | 35.7% | 91.3% | 69.9% |  |
| COc1cc(Cn2c(SCC(=O)Nc3cc(OC)c(OC)c(OC)c3)nc3ccccc3c2=O)cc(OC)c1OC | 66.6% | 96% | 81% | 88.8% | 89.8% | 51.2% | 72.6% |  | 99.5% | 48.4% |
| COc1ccc(/C=C2\C(=O)N(C(=O)c3csc(NC(C)=O)n3)N=C2C)cc1 | 82.2% | 98.4% | 96% | 110% | 109% | 100% | 95.9% |  | 105% | 111% |
| CCN(CC)P(=O)(N(CC)CC)N(CCCSC/C=C(\C)CC/C=C(\C)CCC=C(C)C)CCCN1CCN(C)CC1 | 22.9% | 94.6% | 97.1% | 103% | 92.5% | 103% | 110% | 104% | 106% |  |
| CCCC(C(=O)OCC)C(C)OC(=O)OCC (centres undefined) | 87.6% | 101% | 96.4% | 108% | 108% | 95.5% | 115% | 103% | 105% |  |
| O=C(O)c1cn(C2CC2)c2cc(N3CCN(S(=O)(=O)c4ccc(Cl)c(Cl)c4)CC3)c(F)cc2c1=O | -25.1% (active) | 4.86% (active) | 5.48% (active) | 12.5% | 20.8% | 26.8% | 29.3% | 9.87% (active) | 53.5% |  |
| CCSc1nnc(NC(=O)Cc2ccc(Cl)cc2)s1 | 103% | 116% | 113% | 97.1% | 107% | 106% | -24.9% (active) | 106% | 104% |  |
